Measurements reported in PubChem BioAssay (EPA / NIEHS).
Calls of active or inactive are those of the source. Rule for the calls: active = hit-call score of the fitted dose curve at least 0.9, where 1 is the maximum; inactive = score below 0.9.

Assay: Tanguay_ZF_120hpf_MUSC: Oregon State University Tanguay Lab 120 Hour Post-fertilization zebrafish Assay for Muscle Malformation (AID 2284401)
Procedure, shortened: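 Scored as a binary brightfield endpoint at 120 hpf, fitted versus DMSO. Single dechorionated wild-type (Tropical 5D) zebrafish embryos per well, statically exposed at 28C from 6 hpf onward with final DMSO 0.64%.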

Row | Compound | outcome
1 | C=CC(=O)OCCC(F)(F)C(F)(F)C(F)(F)C(F)(F)C(F)(F)C(F)(F)C(F)(F)C(F)(F)F | inactive
2 | O=S(=O)(OCCOC(F)(F)F)C(F)(F)F | inactive
3 | O=C(F)C1(F)C(F)(F)C(F)(F)C(F)(F)C(F)(F)C1(F)F | inactive
